In PubChem BioAssay (EPA / NIEHS):
“And” between values parts separate entries of the source, which are not always exact repeats. Equal entries are not always repeated. More than one record can exist for a structure, and the calls need not agree. The source made the active and inactive calls. How the source made its calls: active means hit-call score of the fitted dose curve at least 0.9, where 1 is the maximum; inactive means score below 0.9.

experiment: APR_HepG2_P-H2AX_24hr: Apredica 24-hour HepG2 Assay for H2AX Phosphorylation (AID 2282920); conditions: high-content imaging, actives raise or lower the signal
Experimental: APR_HepG2_24hr is a cell-based, multiplexed-readout assay that uses HepG2, a human liver cell line, with measurements taken at 24 hours after chemical dosing in a 384-well plate.APR_HepG2_P-H2AX_24hr is one of 10 assay component(s) measured or calculated from the APR_HepG2_24hr assay. It is designed to make measurements of dna content, a form of viability reporter, as detected with fluorescence intensity signals by HCS Fluorescent Imaging technology.Data from the assay component APR_HepG2_P-H2AX_24hr was analyzed into 1 assay endpoint. This assay endpoint, APR_HepG2_P-H2AX_24hr, was analyzed with bidirectional fitting relative to DMSO as the negative control and baseline of activity. Using a type of viability reporter, measures of protein for gain or loss-of-signal activity can be used to understand the signaling at the pathway-level as they relate to the gene . Furthermore, this assay endpoint can be referred to as a primary readout, because this assay has produced multiple assay endpoints where this one serves a signaling function. To generalize the intended target to other relatable targets, this assay endpoint is annotated to the dna binding intended target family, where the subfamily is cellular response to DNA damage stimulus.
Cells were treated with dimethyl sulfoxide (DMSO) as a solvent control at a final concentration of 0.5% v/v or with compounds in DMSO with a resulting final DMSO concentration of 0.5% v/v. Compound treatment was done at concentrations of 0.39, 0.78, 1.56, 3.12, 6.24, 12.5, 25, 50, 100, and 200 uM in duplicate on each plate. Cells were treated with compounds for 1, 24, or 72 hr. Carbonyl […] m-chloro-phenylhydrazone (CCCP) and taxol were used as positive controls for mitochondrial function and cytoskeletal stability, respectively; DMSO served as the negative control for this experiment. Cells were fixed by the direct addition of 50 uL formaldehyde in Hank's Balanced Salt Solution (HBSS) to a final concentration of 3.7%. After incubation in the fixation medium for 30 min at room temperature (293-298 K), cells were rinsed twice with HBSS and treated with cell permeabilization buffer (16 uL of 0.5% Triton X-100) for 10 min at room temperature (293-298 K) before labeling. For mitochondrial membrane potential and mitochondrial measurements, pre-fixed cells were incubated with 50 uL of MitoTracker Red CMXRos (Invitrogen) at a concentration of 250 nM for 30 min before fixation. In the remaining cases, post-fixed cells were labeled by incubation with a multiplexed mixture of primary antibodies in HBSS for 60 min at room temperature (293-298 K) to detect immunoreactivity of c-Jun (1:500), phospho-histone H3 (1:100), phospho-histone H2A.x (1:200), p53 (1:400), alpha-tubulin (1:200) and Hoechst 33342 (2 ug/mL). Cells were labeled for multiplexed imaging on two separate plates: a) Hoechst 33342, MitoTracker Red, phospho-histone H3, and alpha-tubulin, and b) Hoechst 33342, phospho-histone H2A.x, and c-Jun. A final rinse with HBSS (50 uL) was performed before analysis. The primary and secondary antibodies for the proteins were phospho-histone H3 (rabbit anti-phospho-histone H3 and FITC-donkey anti-rabbit IgG), phospho-histone H2A.x (mouse anti-phospho-histone H2A.x and FITC-donkey anti-mouse IgG), c-Jun (rabbit anti-phospho-c-Jun and Cy3-donkey anti-rabbit IgG), p53 (sheep anti-p53 and Cy5-donkey anti-sheep IgG), alpha-tubulin (mouse anti-alpha-tubulin and Cy5-donkey anti-mouse IgG). These antibodies are available as the CellCiphr HepG2 assay kit (Millipore).Digital images of each well were captured using a Cellomics ArrayScan VTI (Thermo Scientific Cellomics) (0.8 NA objective, 0.63x optical coupler, and XF-93 filter set) at 20x magnification. The images were acquired using the autofocus feature of the ArrayScan instrument, which entails the following steps. First, the camera focuses on channel 1 (Hoechst 33342), where nuclei are identified. Second, a Z offset of 1 um is used for capturing mitochondria (MitoTracker Red). […]

| Compound | outcome | AC50 |
| --- | --- | --- |
| OC(c1ccc(Cl)cc1)(c1cncnc1)c1ccccc1Cl (stereo not given) | inactive | – |
| CCCCC(CC)COC(=O)c1ccccc1C(=O)OCC(CC)CCCC (stereo not given) | inactive | – |
| CC1=C(C(=O)Nc2ccccc2)SCCO1 | inactive | – |
| COc1nc(C)nc(NC(=O)NS(=O)(=O)c2ccccc2CCC(F)(F)F)n1 | inactive | – |
| CON(C)C(=O)Nc1ccc(Cl)c(Cl)c1 | inactive | – |
| CC1COC(Cn2cncn2)(c2ccc(Oc3ccc(Cl)cc3)cc2Cl)O1 (stereo not given) | inactive | – |
| COC(=O)N(OC)c1ccccc1COc1ccn(-c2ccc(Cl)cc2)n1 | inactive | – |
| Cc1c(F)c(F)c(COC(=O)C2C(/C=C(\Cl)C(F)(F)F)C2(C)C)c(F)c1F (stereo not given) | inactive | – |
| CNC(=S)S | – | 32.9 µM (active) |
| COc1ccc(C(c2ccc(OC)cc2)C(Cl)(Cl)Cl)cc1 | inactive | – |
| O=C(O)c1nc(Cl)ccc1Cl | inactive | – |
| N#CC(CCc1ccc(Cl)cc1)(Cn1cncn1)c1ccccc1 (stereo not given) | – | 111 µM (active) |
| O=C(Nc1ccccc1)Nc1ccnc(Cl)c1 | inactive | – |
| CC(Oc1ccc(Cl)cc1Cl)C(=O)O (stereo not given) | inactive | – |
| CCOC(=O)CC(SP(=S)(OC)OC)C(=O)OCC (stereo not given) | inactive | – |
| CCOc1cc(Oc2ccc(C(F)(F)F)cc2Cl)ccc1[N+](=O)[O-] | inactive | – |
| COc1nc(C)nc(NC(=O)NS(=O)(=O)c2ccccc2Cl)n1 | inactive | – |
| O=C(O)COc1nc(Cl)c(Cl)cc1Cl | inactive | – |
| N#Cc1cc(Br)c(O)c(Br)c1 | inactive | – |

| Compound | outcome | AC50 |
| --- | --- | --- |
| Cc1ccc(-c2c(Cl)nc(C#N)n2S(=O)(=O)N(C)C)cc1 | inactive | – |
| CCNc1nc(Cl)nc(NCC)n1 | inactive | – |
| CCCCOC(=O)c1ccccc1C(=O)OCCCC | inactive | – |
| CCCCNC(=O)OCC#CI | inactive | – |
| CN(C)C(=S)SSC(=S)N(C)C | – | 1.78 µM (active) |
| COc1cnc(OC)n2nc(NS(=O)(=O)c3c(OCC(F)F)cccc3C(F)(F)F)nc12 | inactive | – |
| Fc1ccc(Oc2ccnc3cc(Cl)cc(Cl)c23)cc1 | – | 100 µM (active) |
| COP(=S)(OC)Oc1nc(Cl)c(Cl)cc1Cl | inactive | – |
| COC(=O)c1ccccc1C(=O)OC | inactive | – |
| CC(C)Oc1cc(-n2nc(C(C)(C)C)oc2=O)c(Cl)cc1Cl | inactive | – |
| CNC(=O)ON=CC(C)(C)SC | inactive | – |
| C#CCOS(=O)OC1CCCCC1Oc1ccc(C(C)(C)C)cc1 (stereo not given) | inactive | – |
| CO/C=C(/C(=O)OC)c1ccccc1Oc1cc(Oc2ccccc2C#N)ncn1 | inactive | – |
| CCCN(CCC)c1c([N+](=O)[O-])cc(S(N)(=O)=O)cc1[N+](=O)[O-] | inactive | 31.7 µM (active) and 35.9 µM (active) |
| C=CCC1=C(C)[C@@H](OC(=O)[C@@H]2[C@@H](C=C(C)C)C2(C)C)CC1=O | – | 118 µM (active) |
| Cc1cc(Cl)ccc1OCC(=O)O | inactive | – |
| CCc1nn(C)c(C(=O)NCc2ccc(C(C)(C)C)cc2)c1Cl | – | 100 µM (active) |
| CCCCNC(=O)n1c(NC(=O)OC)nc2ccccc21 | – | 23.6 µM (active) |
| C=CCC1=C(C)C(OC(=O)C2C(C=C(C)C)C2(C)C)CC1=O (stereo not given) | inactive | 38.1 µM (active) |
